A selection: hits, their analogues and other compounds. The true share with any hit is near 5.9%.
ABHD5-PLIN5 inh – ABHD5-PLIN5 interaction inhibitors, primary screen, cell lysate, split luciferase complementation, luminescence | Perilipin-5 (Homo sapiens) + 1-acylglycerol-3-phosphate O-acyltransferase ABHD5 (Homo … | Split G. princeps luciferase complementation, 4 h | inhibition, % at 4 µM | 360,000 compounds, 0.78% hits | AID 602281, 2012;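 active = inhibition above the mean inhibition across every tested compound plus 3 SD, cut at about 22% in these data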
ALR inh – inhibitors of human ALR sulfhydryl oxidase, primary screen, biochemical, H2O2 detection, HRP-luminol luminescence, single point; inhibition, % (no concentration beside the values); AID 485317, 2010; 290,000 compounds, 3.8% hits; FAD-linked sulfhydryl oxidase ALR (Homo sapiens), P55789; purified ALR, DTT oxidation;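 active = mean replicate inhibition above about 79%, with every replicate also reaching it, limit read from the data; inconclusive = only one of the two criteria met; inactive = mean below limit and not every replicate reaching it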
PRMT1 inh – PRMT1 methyltransferase inhibitors, primary screen, biochemical, fluorescence polarization. inhibition, % at 2.79 µM. 370,000 compounds, 1.3% hits. Protein arginine N-methyltransferase 1 (Homo sapiens), Q99873. AID 652257, 2013. recombinant PRMT1, activity-based probe fluorescence polarization;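 active = inhibition above about 21% made by adding two undisclosed values, limit read from the data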
Rtt109 Vps75 – inhibitors of C. albicans Rtt109/Vps75 HAT, primary screen, biochemical, ThioGlo CoA-SH fluorescence, plate reader; Histone acetyltransferase RTT109 (Candida albicans (strain SC5314 / ATCC MYA-2876)), …; purified Rtt109/Vps75, 4 h; inhibition, % at 34.9 µM; 330,000 compounds, 0.16% hits; AID 540336, 2011;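 active = inhibition of at least 50% in every replicate; inconclusive = best replicate reaches 50% inhibition but some replicates fall short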
LANA-H2A inh – blockers of LANA interaction with H2A/H2B – biochemical, FP readout, HTS, primary screen; cell-free LANA-H2A/H2B peptide, fluorescence polarization; inhibition, % (test concentration not listed); 320,000 compounds, 0.6% hits; AID 2629, 2010; in the data active = inhibition mostly above about 10%, no sharp cut-off; inactive = mostly below about 6.7%
Target sequence (Q9QR71 whole entry, looked up): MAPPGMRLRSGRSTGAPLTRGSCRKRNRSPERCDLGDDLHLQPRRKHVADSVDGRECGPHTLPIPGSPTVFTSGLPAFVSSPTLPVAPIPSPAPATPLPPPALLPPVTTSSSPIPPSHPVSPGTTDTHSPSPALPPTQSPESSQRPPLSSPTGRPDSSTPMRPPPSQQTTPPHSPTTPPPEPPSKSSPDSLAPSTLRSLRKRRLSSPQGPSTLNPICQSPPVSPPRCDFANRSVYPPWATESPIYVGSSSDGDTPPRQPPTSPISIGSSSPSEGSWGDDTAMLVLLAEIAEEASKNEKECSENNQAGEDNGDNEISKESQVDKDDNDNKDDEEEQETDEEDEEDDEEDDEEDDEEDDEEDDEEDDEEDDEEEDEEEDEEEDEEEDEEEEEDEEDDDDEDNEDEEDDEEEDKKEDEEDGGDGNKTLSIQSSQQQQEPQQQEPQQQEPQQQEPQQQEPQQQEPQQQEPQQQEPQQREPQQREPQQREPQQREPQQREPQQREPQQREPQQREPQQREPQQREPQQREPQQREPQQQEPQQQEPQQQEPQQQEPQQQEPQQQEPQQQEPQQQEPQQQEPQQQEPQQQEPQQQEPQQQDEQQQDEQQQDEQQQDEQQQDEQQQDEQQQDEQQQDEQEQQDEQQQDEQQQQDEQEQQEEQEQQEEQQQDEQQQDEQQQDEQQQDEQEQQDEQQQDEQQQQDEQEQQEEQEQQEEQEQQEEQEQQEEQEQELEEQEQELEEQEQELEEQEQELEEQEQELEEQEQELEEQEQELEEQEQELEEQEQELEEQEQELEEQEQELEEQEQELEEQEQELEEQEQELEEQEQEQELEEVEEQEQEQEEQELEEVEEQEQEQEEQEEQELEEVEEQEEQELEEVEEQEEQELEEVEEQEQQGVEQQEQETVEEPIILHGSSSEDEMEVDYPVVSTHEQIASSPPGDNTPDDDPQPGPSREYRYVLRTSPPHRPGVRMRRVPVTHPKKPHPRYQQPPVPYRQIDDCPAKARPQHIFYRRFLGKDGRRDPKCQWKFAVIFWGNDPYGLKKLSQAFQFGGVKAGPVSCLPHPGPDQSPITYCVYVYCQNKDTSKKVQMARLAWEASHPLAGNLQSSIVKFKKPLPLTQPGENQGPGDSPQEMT
rCAG binder – binders of r(CAG) RNA repeats, primary screen, biochemical, fluorescence | inhibition, % at 3 µM | r(CAG) RNA repeat, TO-PRO-1 dye displacement fluorescence | 370,000 compounds, 1.3% hits | AID 651821, 2012;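 active = inhibition above the plate cutoff, the mean of all test compounds on that plate plus 3 SD, cut at about 35% in these data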;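 note: higher means more dye released from RNA so lower well fluorescence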
Each line names hits and unclear results; the compound was inactive in the other large screens.

COc1ccc(Cc2nnc(NC(=O)Nc3ccc(F)cc3)s2)cc1	none
Cc1ccc[n+](C2C(c3ccc([N+](=O)[O-])cc3)C(C#N)=C([S-])NC2(O)C2CC2)c1 (stereo not given)	PRMT1 inh 23.4
CCOc1cc(/C=N/Nc2nc3ccccc3[nH]2)cc(Br)c1OCC(=O)N(C)C	ALR inh 98.4
Cc1ccc(-c2nc(CS(=O)(=O)CC(=O)N3CCOCC3)c(C)o2)cc1	none
Cc1nn(C)cc1C(=O)NNC(=S)Nc1ccccc1	ALR inh 88
Cc1cc(C)c2nc(C)cc(N/N=C/c3ccc(O)cc3)c2c1	ALR inh 99.4
COc1cc(OC)cc(C(=O)NC(=S)NNC(=O)c2cnccn2)c1	none
CCOC(=O)c1c(NC(=O)C2C3C=CC(C3)C2C(=O)O)sc2c1CCC(C)C2 (stereo not given)	ALR inh 95
COc1cc(/C=N/n2c(C3CCCCC3)n[nH]c2=S)cc(Br)c1O	ALR inh 83
Cc1ccc(C(C)C)c(OCC(=O)NNC(=O)Nc2ccccc2)c1	none
Cc1cc(C)c(C(=O)Nc2ccc(S(=O)(=O)Nc3onc(C)c3C)cc2)c(C)c1	none (no result: ALR inh, LANA-H2A inh)
CC(=O)NS(=O)(=O)c1ccc(NC(=O)CC23CC4CC(CC(Br)(C4)C2)C3)cc1	none
O=C(N[C@H](c1cccc(Br)c1)[C@@H]1CCCC=C1c1ccccc1)C(F)(F)F	none (no result: ABHD5-PLIN5 inh, ALR inh, Rtt109 Vps75, LANA-H2A inh)
Nn1c(SCC(=O)N2CCCC2)nnc1-c1cccs1	none (no result: ALR inh, Rtt109 Vps75, LANA-H2A inh)
COc1ccc(S(=O)(=O)Cc2ccc(C(=O)NCCCN(C)c3ccccc3)o2)cc1	ALR inh 99
Cc1ccccc1S(=O)(=O)NC1OC(=O)C(Oc2ccccc2)=C1Br (stereo not given)	ALR inh 95
c1ccc(C2=NNC(=NC3CC3)SC2)cc1	PRMT1 inh 64.8
CCOC(=O)[C@@]12CCCC=C1N(CCc1ccc(Cl)cc1)C(=O)[C@H]2CC(=O)N1CCN(C(=O)c2ccco2)CC1	none (no result: ABHD5-PLIN5 inh, ALR inh, Rtt109 Vps75, LANA-H2A inh)
Cc1ccccc1C(=O)NC1CCCCN(Cc2cccc(C(F)(F)F)c2)C1=O (stereo not given)	none (no result: ABHD5-PLIN5 inh, ALR inh, Rtt109 Vps75, LANA-H2A inh)
CCCCOCCCNC(=O)C[C@H]1C[C@@]2(C(=O)OC)C(=C[C@H](COCc3ccccc3)O[C@@H]2C)N(Cc2ccc(Cl)cc2Cl)C1=O	none (no result: ABHD5-PLIN5 inh, ALR inh, Rtt109 Vps75, LANA-H2A inh)
Cc1ccccc1OCCNc1cc(N2CCCCC2)ccc1[N+](=O)[O-]	none
Nc1[nH]c(C(=O)c2ccccc2)c(-c2cccnc2)c1C(=O)NCCc1c[nH]c2ccccc12	none (no result: ABHD5-PLIN5 inh, ALR inh, Rtt109 Vps75, LANA-H2A inh, rCAG binder)
CCCn1c(SCC(=O)Nc2ccc(F)c(Cl)c2)nc(O)cc1=O	none (no result: ALR inh)
COCCNC(=O)c1ccc(CSc2nc3ccccc3s2)cc1	ALR inh 99
CCOc1cc(C(c2c(C)[nH][nH]c2=O)c2c(C)[nH][nH]c2=O)ccc1O	ALR inh 95
C=CCn1c(O)c(CN2CCCCC2)c(C)c(C#N)c1=O	PRMT1 inh 22
COc1ccc(OC)c(C2CC(=O)N3CN(c4ccc(C)c(Cl)c4)CSC3=C2C#N)c1 (stereo not given)	Rtt109 Vps75 91
N=C(N)c1ccc(O)cc1	none
CC(C)(C)c1ccc(-c2nnc(SCC(=O)Nc3ccccc3-c3ccccc3)n2Cc2ccco2)cc1	none (no result: ABHD5-PLIN5 inh, ALR inh, Rtt109 Vps75, LANA-H2A inh)
Cc1ccccc1NC(=O)CSc1nnc(-c2cc(-c3ccccc3)n[nH]2)n1N	none (no result: ABHD5-PLIN5 inh, ALR inh, Rtt109 Vps75, LANA-H2A inh)
CCN(CC)S(=O)(=O)c1ccc(C(=O)N2CCN=C2SCc2cccnc2)cc1	ALR inh 99, LANA-H2A inh 26
C=CCn1c(C(C)NC(=O)c2ccccc2)n[nH]c1=S (stereo not given)	none (no result: Rtt109 Vps75)
COc1cc(NC(=O)C2CCCN(S(=O)(=O)c3cc(OC)ccc3OC)C2)cc(OC)c1 (stereo not given)	none (no result: ABHD5-PLIN5 inh, ALR inh, Rtt109 Vps75, LANA-H2A inh)
COc1cc(/C=N/NC(=O)CCc2c(C)n[nH]c2C)ccc1O	ALR inh 99
COC(=O)[C@@]12CCCCC3=C1N(CCC3)C(=O)[C@H]2CC(=O)NCCCN1CCCC1=O	none (no result: ABHD5-PLIN5 inh, ALR inh, Rtt109 Vps75, LANA-H2A inh)
CSCCC(C(=O)NC1CCCC1)n1c(C2CC2)nc2ccccc21 (stereo not given)	none (no result: ALR inh, Rtt109 Vps75, LANA-H2A inh)
Cc1ccc(-c2csc(N)n2)cc1	none (no result: ALR inh, LANA-H2A inh)
COc1ccc2ccccc2c1C(O)c1nccn1C (stereo not given)	PRMT1 inh 85, LANA-H2A inh 38
COC(=O)c1c(SCc2cccc3ccccc23)nc(=O)[nH]c1C	ALR inh 99.0
Cc1cccc(-c2nc3c(c(SCC(=O)N4CCOCC4)n2)Cc2c(CO)cnc(C)c2O3)c1	LANA-H2A inh 18 (no result: PRMT1 inh, rCAG binder)
CCC(=O)Nc1nnc(C(C)(C)C)s1	ALR inh 98
COc1ccc(N2Nc3n[nH]c(N)c3N2)cc1	ALR inh 98.6
CC(=O)c1ccc(CCCCCCCCCC(=O)O)s1	LANA-H2A inh 2.8
Cc1cc(N2CCN(C(=O)OC(C)(C)C)C[C@H]2C)ccc1Br	none (no result: ABHD5-PLIN5 inh, ALR inh, Rtt109 Vps75, LANA-H2A inh)
CCOc1ccccc1NC(=O)COC(=O)C1COc2ccccc2O1 (stereo not given)	none (no result: ALR inh, Rtt109 Vps75, LANA-H2A inh)
Cc1nnc2sc(SCc3ccccc3Cl)nn2c1=O	ALR inh 96
O=C(C[C@@H]1C/C=C\C[C@@H](NC(=O)OCC2c3ccccc3-c3ccccc32)C(=O)OCCNC1=O)N[C@@H](CO)Cc1ccccc1	LANA-H2A inh active
O=C(Cc1nnc(NC(=O)c2ccccc2)s1)N/N=C/c1cccc(O)c1	none
Nc1cccc(/C=C/c2ccncc2)c1	ALR inh 99.1
COc1cc(OC)cc(C(=O)NC(=S)NNC(=O)[C@H]2C[C@@H]2c2ccccc2)c1	ALR inh 99
COC(=O)[C@]1(CNS(=O)(=O)c2ccc(F)cc2)CC(=O)N(C)[C@@H]1c1ccccc1	none (no result: ABHD5-PLIN5 inh, ALR inh, Rtt109 Vps75, LANA-H2A inh)
CC(C)C(=O)Nc1ccc2c(c1)nc1n2CCSC1	ALR inh 99
O=c1[nH]nc2c3ccccc3occ1-2	none (no result: ALR inh, Rtt109 Vps75, LANA-H2A inh)
CC(/C=N/n1c(-c2n[nH]c3c2CCC3)n[nH]c1=S)=C\c1ccco1	ALR inh 94
N#CC1=C(N)N(c2ccc(F)cc2)C2=C(C1c1ccc(O)cc1)S(=O)(=O)CC2 (stereo not given)	rCAG binder 35 (no result: ALR inh, LANA-H2A inh)
Oc1ccc(CCc2n[nH]c(=S)n2-c2ccc(F)cc2)cc1	ALR inh 81
CCOC(=O)C1CCN(S(=O)(=O)c2cccc(-c3cn4ccccc4n3)c2)CC1	ALR inh 99
COc1cccc(N2CCN(C(=O)c3[nH]c(C)c(C(C)=O)c3C)CC2)c1	none
O=C(COC(=O)c1ccccc1C(=O)N1CCN(c2ccccc2)CC1)Nc1ccccc1	PRMT1 inh 22
CSc1ccc(C2C(C#N)=C(N)N(c3ccccc3)C3=C2C(=O)CCC3)cc1 (stereo not given)	none
COc1cccc(N2CCN(CC(=O)Nc3nnc(-c4ccccc4)s3)CC2)c1	none
O=C(CCCN1C(=O)c2cccc3cccc(c23)C1=O)N1CCN(c2ccccc2)CC1	LANA-H2A inh 17
O=C(Cc1c[nH]c2ccccc12)N/N=C/c1ccc(F)cc1	none

Bioassay records from PubChem.
